Source: PubChem BioAssay
Activity calls are given as the source filed them.

Experiments:
[1] = optical density shifts of acrAB sulA E. coli – strain DRC41, OD650, 48 h, E. coli filamentation inducer project, primary screen (AID 1152); conditions: higher = more signal, called active from +8 up or from −8 down;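 note: E. coli MC1000 strain DRC41 lacking acrAB efflux pump and sulA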
[2] = probe aLefty1 binding on compound microarray – biochemical, small-molecule microarray, 635/667 nm fluorescence, primary screen (AID 1153); conditions: higher = more signal;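 note: score merges spot fluorescence with signal-to-noise ratio from the scanned slide images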
[3] = plasmodial surface anion channel blockers, osmotic lysis – cell-based, P. falciparum Indochina, OD700, 1 h, primary screen (AID 1154); conditions: P. falciparum Indochina infected RBC osmotic lysis, higher = more signal, called active from +8 up or from −8 down
[4] = plasmodial surface anion channel blockers, osmotic lysis – cell-based, P. falciparum Indochina, OD700, 2 h, primary screen (AID 1155);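 note: lysis reports solute entry through the parasite surface anion channel PSAC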; conditions: P. falciparum Indochina infected erythrocytes, higher = more signal, called active from +8 up or from −8 down
[5] = changes in parasitized red cell lysis, either direction – P. falciparum Indochina, OD700, 3 h, PSAC antagonist project, primary screen (AID 1156); conditions: P. falciparum-infected erythrocytes, osmotic lysis, higher = more signal, called active from +8 up or from −8 down
[6] = plasmodial surface anion channel blockers, osmotic lysis – cell-based, P. falciparum Indochina, OD700, 18 h, primary screen (AID 1157); conditions: P. falciparum Indochina infected erythrocytes, osmotic lysis OD700, 18 h; higher = more signal, called active from +8 up or from −8 down
[7] = S6 kinase pathway phospho-S6 level changes – cell-based, A549, cytoblot, luminescence, serum-stimulated, primary screen (AID 1158); conditions: 5 h, higher = more signal;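 note: serum-stimulated A549 lung adenocarcinoma cells; signal is phosphorylated S6 detected by cytoblot immunostaining with HRP secondary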
[8] = biological target: NADPH oxidase 2 (Homo sapiens) (UniProt P04839); assay: compounds shifting NOX2 Amplex Red fluorescence – cell-based, HEK293-NOX2, PMA-stimulated, NOX inhibitor project, primary screen (AID 1159); conditions: 45 min, higher = more signal, called active from +8 up or from −8 down; note: test concentration not given here
Sequence of NADPH oxidase 2 (Homo sapiens) (P04839 whole entry, looked up): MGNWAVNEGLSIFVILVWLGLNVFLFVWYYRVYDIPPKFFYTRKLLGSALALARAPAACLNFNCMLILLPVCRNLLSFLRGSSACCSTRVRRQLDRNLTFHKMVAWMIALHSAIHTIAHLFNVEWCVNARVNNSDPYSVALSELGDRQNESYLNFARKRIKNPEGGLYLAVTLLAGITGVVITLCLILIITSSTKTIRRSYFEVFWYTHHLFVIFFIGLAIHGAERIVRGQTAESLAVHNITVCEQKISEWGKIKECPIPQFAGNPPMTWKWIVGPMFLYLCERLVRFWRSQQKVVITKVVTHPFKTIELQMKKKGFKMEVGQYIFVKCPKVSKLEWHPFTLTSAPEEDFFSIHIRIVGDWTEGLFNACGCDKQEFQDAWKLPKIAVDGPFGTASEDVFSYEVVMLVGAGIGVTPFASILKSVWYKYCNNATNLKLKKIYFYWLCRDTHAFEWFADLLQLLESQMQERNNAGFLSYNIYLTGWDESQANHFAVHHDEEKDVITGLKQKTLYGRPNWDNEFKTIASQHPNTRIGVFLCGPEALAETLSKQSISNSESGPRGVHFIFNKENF

[9] = biological target: NADPH oxidase 4 (Homo sapiens) (UniProt Q9NPH5); assay: compounds shifting NOX4 Amplex Red fluorescence – cell-based, HEK293-NOX4, tetracycline-induced, NOX inhibitor project, primary screen (AID 1160); conditions: HEK293-NOX4, Amplex Red H2O2 fluorescence, 45 min; higher = more signal, called active from +8 up or from −8 down
Sequence of NADPH oxidase 4 (Homo sapiens) (Q9NPH5 whole entry, looked up): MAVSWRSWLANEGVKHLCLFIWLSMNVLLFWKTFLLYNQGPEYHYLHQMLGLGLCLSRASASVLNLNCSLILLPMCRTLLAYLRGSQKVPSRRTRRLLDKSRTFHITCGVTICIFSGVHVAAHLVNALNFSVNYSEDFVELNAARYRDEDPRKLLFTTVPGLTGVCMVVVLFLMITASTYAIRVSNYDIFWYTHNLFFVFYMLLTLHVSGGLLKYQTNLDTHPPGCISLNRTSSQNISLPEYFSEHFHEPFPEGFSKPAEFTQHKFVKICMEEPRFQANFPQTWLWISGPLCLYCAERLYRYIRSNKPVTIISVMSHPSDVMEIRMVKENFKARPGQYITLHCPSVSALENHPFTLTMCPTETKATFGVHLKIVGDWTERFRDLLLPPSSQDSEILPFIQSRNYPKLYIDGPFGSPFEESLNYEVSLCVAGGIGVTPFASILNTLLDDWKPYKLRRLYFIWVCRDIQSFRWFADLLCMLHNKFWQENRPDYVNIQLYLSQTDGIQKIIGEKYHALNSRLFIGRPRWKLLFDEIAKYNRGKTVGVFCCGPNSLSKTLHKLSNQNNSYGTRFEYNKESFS

[10] = biological target: NADPH oxidase 5 (Homo sapiens) (UniProt Q96PH1); assay: compounds shifting NOX5 Amplex Red fluorescence – cell-based, HEK293-NOX5, NOX inhibitor project, primary screen (AID 1161); conditions: HEK293-NOX5, ionomycin, 45 min, higher = more signal
Sequence of NADPH oxidase 5 (Homo sapiens) (Q96PH1 whole entry, looked up): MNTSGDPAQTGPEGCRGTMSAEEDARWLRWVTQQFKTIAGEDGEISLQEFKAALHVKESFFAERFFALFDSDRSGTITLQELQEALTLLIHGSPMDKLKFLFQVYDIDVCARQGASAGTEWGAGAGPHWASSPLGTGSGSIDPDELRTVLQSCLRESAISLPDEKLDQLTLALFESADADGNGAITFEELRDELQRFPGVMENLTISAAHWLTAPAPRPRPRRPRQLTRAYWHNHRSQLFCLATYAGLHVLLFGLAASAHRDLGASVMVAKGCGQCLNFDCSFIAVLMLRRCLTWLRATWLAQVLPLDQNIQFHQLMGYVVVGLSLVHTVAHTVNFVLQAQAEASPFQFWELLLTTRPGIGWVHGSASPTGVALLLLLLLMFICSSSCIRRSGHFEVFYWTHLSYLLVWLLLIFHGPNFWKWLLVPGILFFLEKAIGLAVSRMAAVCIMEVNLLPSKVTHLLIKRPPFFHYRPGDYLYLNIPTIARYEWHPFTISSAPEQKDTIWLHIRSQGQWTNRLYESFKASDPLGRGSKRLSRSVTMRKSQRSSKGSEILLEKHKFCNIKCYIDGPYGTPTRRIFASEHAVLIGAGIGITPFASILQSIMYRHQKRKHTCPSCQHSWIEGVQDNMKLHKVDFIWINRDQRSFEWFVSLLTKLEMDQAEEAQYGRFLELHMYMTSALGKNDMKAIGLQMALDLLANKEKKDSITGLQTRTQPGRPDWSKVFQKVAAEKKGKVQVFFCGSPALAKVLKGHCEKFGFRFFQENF

[11] = compound effects on lung adenocarcinoma cell viability – A549, calcein-AM fluorescence, 48 h, basal, profiling panel (AID 1162); conditions: higher = more signal; note: test concentration not given here
[12] = compound effects on differentiated 3T3-L1 adipocyte viability – cell-based, 3T3-L1 adipocytes, calcein-AM fluorescence, 48 h, basal, profiling panel (AID 1163); conditions: 3T3-L1 adipocytes viability, higher = more signal; note: test concentration not given here
[13] = compound effects on hepatocellular carcinoma cell viability – HepG2, calcein-AM fluorescence, 48 h, basal, profiling panel (AID 1164); conditions: higher = more signal; note: test concentration not given here
[14] = compound effects on multiple myeloma cell viability – MM1S, calcein-AM fluorescence, 48 h, basal, profiling panel (AID 1165); conditions: higher = more signal; note: test concentration not given here
[15] = calcein-AM signal in unstimulated myeloma cells – cell-based, calcein-AM fluorescence, 48 h, PK04 Diversity Set, profiling panel (AID 1166); conditions: RPMI8226 myeloma viability, higher = more signal;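 note: cells grown under basal conditions without added stimulus; test concentration not given here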
[16] = JC-1 mitochondrial signal, unstimulated HepG2 cells – cell-based, JC-1 fluorescence, 24 h, 100 nL compound, profiling panel (AID 1167); conditions: HepG2 mitochondrial potential, higher = more signal; note: test concentration not given here
[17] = JC-1 mitochondrial signal, unstimulated adipocytes – cell-based, JC-1 fluorescence, 3T3-L1 adipocytes, 24 h, 100 nL compound, profiling panel (AID 1168); conditions: JC-1 mitochondrial fluorescence, higher = more signal, called active from +8 up or from −8 down; note: test concentration not given here
[18] = JC-1 mitochondrial signal, unstimulated myeloma cells – cell-based, JC-1 fluorescence, RPMI8226, 24 h, 100 nL compound, profiling panel (AID 1169); conditions: JC-1 mitochondrial potential fluorescence, higher = more signal; note: test concentration not given here
[19] = JC-1 mitochondrial signal, unstimulated MM1S myeloma – cell-based, JC-1 fluorescence, 24 h, 100 nL compound, profiling panel (AID 1170); conditions: MM1S mitochondrial potential, higher = more signal; note: test concentration not given here
[20] = resazurin metabolic signal in A549 cells – cell-based, resazurin fluorescence, 24 h, PK04 Diversity Set, profiling panel (AID 1171); conditions: A549 viability, higher = more signal, called active from +8 up or from −8 down; note: test concentration not given here

C#CCNS(=O)(=O)N(C)C
z-score [1]: 1.14 (inactive)
composite z-score [2]: -0.103
z-score [3]: 0.132 (inactive)
z-score [4]: 0.262 (inactive)
z-score [5]: -0.395 (inactive)
z-score [6]: 0.0625 (inactive)
z-score [7]: 0.32
z-score [8]: -0.533 (inactive)
z-score [9]: 0.183 (inactive)
z-score [10]: 0.112
z-score [11]: -0.277
z-score [12]: -0.738
z-score [13]: 0.759
z-score [14]: 0.716
z-score [15]: -0.227
z-score [16]: 0.563
z-score [17]: 0.48 (inactive)
z-score [18]: 0.0262
z-score [19]: -0.777
z-score [20]: 0.943 (inactive)

CC(C)NC(=O)[C@@]1(Cc2ccccc2I)c2ccccc2C(=O)N(Cc2ccccc2C(F)(F)F)[C@H]1c1ccc(CO)cc1
z-score [1]: 0.267 (inactive)
composite z-score [2]: 0.243
z-score [3]: 5.93 (inactive)
z-score [4]: 1.82 (inactive)
z-score [5]: 0.602 (inactive)
z-score [6]: 1.19 (inactive)
z-score [7]: -0.171
z-score [8]: 1.12 (inactive)
z-score [9]: -0.213 (inactive)
z-score [10]: 2.3
z-score [11]: 0.325
z-score [12]: 1.77
z-score [13]: 0.289
z-score [14]: -1.43
z-score [15]: -1.66
z-score [16]: 0.347
z-score [17]: 0.536 (inactive)
z-score [18]: -0.476
z-score [19]: 0.749
z-score [20]: 0.444 (inactive)

CC1C=C(CCCO)C=C(C(=O)OCCS(C)(=O)=O)C(C(=O)OCCS(C)(=O)=O)=CN1Cc1cccc(OC(F)(F)F)c1 (stereo not given)
z-score [1]: -0.311 (inactive)
composite z-score [2]: 0.304
z-score [3]: 1.81 (inactive)
z-score [4]: 0.45 (inactive)
z-score [5]: 0.714 (inactive)
z-score [6]: 0.283 (inactive)
z-score [7]: 0.402
z-score [8]: -1.97 (inactive)
z-score [9]: -0.729 (inactive)
z-score [10]: -1.67
z-score [11]: 0.114
z-score [12]: 0.606
z-score [13]: 1.23
z-score [14]: -0.289
z-score [15]: -0.226
z-score [16]: 1.27
z-score [17]: -0.63 (inactive)
z-score [18]: 0.186
z-score [19]: -0.0273
z-score [20]: -0.0746 (inactive)

COC(=O)C(CC#Cc1ccc2c(c1)[C@]1(C(=O)N2)[C@H](c2ccccc2OCCO)N2[C@H](c3ccccc3)[C@H](c3ccccc3)OC(=O)[C@H]2[C@@H]1C(=O)Nc1nc2ccccc2s1)C(=O)OC
z-score [1]: -1.2 (inactive)
composite z-score [2]: 0.361
z-score [3]: 4.68 (inactive)
z-score [4]: 1.71 (inactive)
z-score [5]: 0.103 (inactive)
z-score [6]: 1.77 (inactive)
z-score [7]: 0.334
z-score [8]: 1.04 (inactive)
z-score [9]: 0.517 (inactive)
z-score [10]: 0.545
z-score [11]: 0.689
z-score [12]: 1.15
z-score [13]: 0.755
z-score [14]: -3.33
z-score [15]: -1.74
z-score [16]: -2.74
z-score [17]: -0.00705 (inactive)
z-score [18]: -0.905
z-score [19]: -0.548
z-score [20]: -0.203 (inactive)
